# Test results taken from PubChem BioAssay (NCATS).
# Values joined by “and” are separate entries in the source; they are usually repeats but may differ in a detail not shown here. Equal entries are not always repeated. Inconclusive results are not listed. Where a call stands in place of a potency, no number is given. Active and inactive are the calls of the source. Unless noted, the call rests on the fitted dose curve.
# How the values were obtained:
# [1] = biological target: Peroxisome proliferator-activated receptor delta (Homo sapiens) (UniProt Q03181); test: qHTS assay for small molecule agonists of peroxisome proliferator-activated receptor delta signaling (AID 588534)
# Sequence of Peroxisome proliferator-activated receptor delta (Homo sapiens) (Q03181 whole entry, looked up): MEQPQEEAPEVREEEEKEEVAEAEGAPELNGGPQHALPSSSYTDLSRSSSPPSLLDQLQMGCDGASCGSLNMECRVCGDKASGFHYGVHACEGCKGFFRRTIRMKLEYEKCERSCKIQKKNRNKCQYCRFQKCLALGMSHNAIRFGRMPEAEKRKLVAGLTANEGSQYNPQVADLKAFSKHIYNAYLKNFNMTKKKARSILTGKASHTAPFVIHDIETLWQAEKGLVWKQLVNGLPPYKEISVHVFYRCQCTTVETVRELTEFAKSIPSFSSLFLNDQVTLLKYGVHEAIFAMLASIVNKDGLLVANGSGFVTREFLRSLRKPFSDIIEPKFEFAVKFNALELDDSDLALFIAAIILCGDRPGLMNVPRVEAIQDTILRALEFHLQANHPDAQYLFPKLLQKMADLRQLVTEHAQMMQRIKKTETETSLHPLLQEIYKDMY
# Procedure, shortened: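 Cells carrying a PPAR-delta beta-lactamase reporter were treated with compounds for 18 h at 37 °C in agonist mode. CCF4 fluorescence was read after 2 h; EC50 and efficacy from Hill fits.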
# [2] = biological target: Voltage-gated inwardly rectifying potassium channel KCNH2 (Homo sapiens) (UniProt Q12809); test: qHTS Assay for Small Molecule Inhibitors of the Human hERG Channel Activity (AID 588834; active means well fitted curve in the direction sought with a large enough effect; an effect the other way counts as inactive or inconclusive;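 further: lower thallium flux fluorescence means stronger hERG block; nearly all actives have a fitted effect of over 50% in size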; further: potency means the concentration at half of the fitted maximal effect; on activity change, negative = inhibition: top concentration of the series differs between compounds)
# Sequence of Voltage-gated inwardly rectifying potassium channel KCNH2 (Homo sapiens) (Q12809 whole entry, looked up): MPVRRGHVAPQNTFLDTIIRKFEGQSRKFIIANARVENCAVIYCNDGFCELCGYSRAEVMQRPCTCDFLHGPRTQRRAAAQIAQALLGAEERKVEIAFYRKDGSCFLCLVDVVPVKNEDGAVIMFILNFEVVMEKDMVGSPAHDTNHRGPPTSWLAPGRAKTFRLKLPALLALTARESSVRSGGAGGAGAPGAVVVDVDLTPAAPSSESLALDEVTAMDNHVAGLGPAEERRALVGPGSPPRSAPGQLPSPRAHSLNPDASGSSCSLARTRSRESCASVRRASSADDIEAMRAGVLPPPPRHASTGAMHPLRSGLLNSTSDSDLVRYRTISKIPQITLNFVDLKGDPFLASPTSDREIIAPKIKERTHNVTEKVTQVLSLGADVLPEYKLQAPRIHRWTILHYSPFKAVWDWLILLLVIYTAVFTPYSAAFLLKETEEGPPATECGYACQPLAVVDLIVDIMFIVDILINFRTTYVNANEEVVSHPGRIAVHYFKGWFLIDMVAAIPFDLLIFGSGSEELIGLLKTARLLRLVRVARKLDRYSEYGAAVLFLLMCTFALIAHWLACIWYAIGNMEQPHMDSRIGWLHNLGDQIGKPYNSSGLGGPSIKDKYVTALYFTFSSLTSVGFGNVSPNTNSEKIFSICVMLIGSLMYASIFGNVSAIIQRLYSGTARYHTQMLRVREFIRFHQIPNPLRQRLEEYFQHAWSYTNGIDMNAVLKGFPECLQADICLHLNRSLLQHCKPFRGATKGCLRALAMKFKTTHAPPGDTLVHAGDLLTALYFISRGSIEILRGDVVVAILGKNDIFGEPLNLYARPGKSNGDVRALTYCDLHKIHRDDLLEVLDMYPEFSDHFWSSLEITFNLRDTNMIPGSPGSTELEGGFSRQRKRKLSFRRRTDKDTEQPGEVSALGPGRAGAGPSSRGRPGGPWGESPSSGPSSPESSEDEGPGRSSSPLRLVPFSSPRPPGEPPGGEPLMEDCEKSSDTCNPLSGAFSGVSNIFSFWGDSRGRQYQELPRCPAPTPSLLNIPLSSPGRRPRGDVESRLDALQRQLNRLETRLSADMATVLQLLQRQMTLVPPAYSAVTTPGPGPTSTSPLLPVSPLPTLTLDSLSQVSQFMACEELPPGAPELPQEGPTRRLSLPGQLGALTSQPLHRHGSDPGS
# Procedure, shortened: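 U2OS cells BacMam-transduced with hERG, 2000 cells/well, compound ~10 min at 37 °C before stimulation buffer. FluxOR thallium flux fluorescence read kinetically on FDSS; decrease indicates block; AC50 from Hill fits.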
# [3] = biological target: Luciferin 4-monooxygenase (Photinus pyralis) (UniProt P08659); test: Biochemical firefly luciferase enzyme assay for NPC (AID 624030; active means well fitted curve in the direction sought with a large enough effect; an effect the other way counts as inactive or inconclusive;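 further: purified P. pyralis luciferase at 10 nM with luciferin and ATP substrate; nearly all actives have a fitted effect of over 70% in size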)
# Procedure, shortened: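 Purified P. pyralis luciferase at 10 nM in 50 mM Tris Acetate (final), luminescence read within 5 minutes of enzyme addition to compounds. Activity normalised to PTC124 versus DMSO; concentration-response curves classed by r2, magnitude and activity.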
# [4] = qHTS for Inhibitors of the Functional Ribonucleoprotein Complex (vRNP) of Lassa (LASV) Arenavirus: LASV Primary Screen - GLuc reporter signal (AID 1347082; calls by dose curve; tested in HEK293 reporter line; further: nearly all actives have a fitted effect of over 60% in size)
# [5] = qHTS for Inhibitors of the Functional Ribonucleoprotein Complex (vRNP) of Lassa (LASV) Arenavirus: Viability assay - alamar blue signal for LASV Primary Screen (AID 1347083; calls by dose curve; tested in HEK293 reporter line; further: nearly all actives have a fitted effect of over 80% in size)
# [6] = qHTS for Inhibitors of the Functional Ribonucleoprotein Complex (vRNP) of Lymphocytic Choriomeningitis Arenaviruses (LCMV): Viability assay - alamar blue signal for LCMV Primary Screen (AID 1347085; calls by dose curve; tested in HEK293 reporter line; further: nearly all actives have a fitted effect of over 80% in size; further: potency means the concentration at half of the fitted maximal effect)
# [7] = biological target: Nucleoprotein (Lymphocytic choriomeningitis virus (strain Armstrong)) (UniProt P09992); test: qHTS for Inhibitors of the Functional Ribonucleoprotein Complex (vRNP) of Lymphocytic Choriomeningitis Arenaviruses (LCMV): LCMV Primary Screen - GLuc reporter signal (AID 1347086); further: nearly all actives have a fitted effect of over 70% in size
# Sequence of Nucleoprotein (Lymphocytic choriomeningitis virus (strain Armstrong)) (P09992 whole entry, looked up): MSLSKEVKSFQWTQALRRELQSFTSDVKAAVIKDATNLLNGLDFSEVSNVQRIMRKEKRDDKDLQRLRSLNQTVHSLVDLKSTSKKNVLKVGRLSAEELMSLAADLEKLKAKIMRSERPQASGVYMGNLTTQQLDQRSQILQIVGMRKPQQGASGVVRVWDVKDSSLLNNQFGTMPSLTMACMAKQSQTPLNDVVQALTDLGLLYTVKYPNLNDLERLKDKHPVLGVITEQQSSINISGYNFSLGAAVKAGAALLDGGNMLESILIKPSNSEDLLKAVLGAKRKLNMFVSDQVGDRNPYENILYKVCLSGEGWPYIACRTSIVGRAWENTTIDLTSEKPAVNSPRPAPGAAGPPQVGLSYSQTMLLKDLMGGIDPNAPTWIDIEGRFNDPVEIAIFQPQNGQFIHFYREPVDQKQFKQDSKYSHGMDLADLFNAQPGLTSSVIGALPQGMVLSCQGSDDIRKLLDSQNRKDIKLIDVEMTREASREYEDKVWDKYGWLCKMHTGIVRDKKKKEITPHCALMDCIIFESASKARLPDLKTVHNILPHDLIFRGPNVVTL
# [8] = biological target: Bile acid receptor (Homo sapiens) (UniProt Q96RI1); test: qHTS assay for small molecule agonists of farnesoid X receptor signaling (AID 588527); settings: HEK293T FXR-UAS-bla, beta-lactamase ratio, 16 h; activation: stronger effect = higher value
# Sequence of Bile acid receptor (Homo sapiens) (Q96RI1 whole entry, looked up): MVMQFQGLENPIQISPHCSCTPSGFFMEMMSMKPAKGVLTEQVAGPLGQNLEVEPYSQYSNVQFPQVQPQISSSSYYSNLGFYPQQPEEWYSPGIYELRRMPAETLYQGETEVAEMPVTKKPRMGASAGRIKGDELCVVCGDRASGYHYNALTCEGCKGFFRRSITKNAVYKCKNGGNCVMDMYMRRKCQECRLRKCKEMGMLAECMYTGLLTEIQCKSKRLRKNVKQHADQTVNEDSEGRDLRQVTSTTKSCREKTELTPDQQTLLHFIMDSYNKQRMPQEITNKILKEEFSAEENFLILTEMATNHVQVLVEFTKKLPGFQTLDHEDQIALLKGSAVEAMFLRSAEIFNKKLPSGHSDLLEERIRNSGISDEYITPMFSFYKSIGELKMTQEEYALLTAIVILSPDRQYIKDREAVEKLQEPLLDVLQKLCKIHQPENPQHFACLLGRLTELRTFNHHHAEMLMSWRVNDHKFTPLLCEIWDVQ
# Procedure, shortened: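 Quantitative HTS used FXR-UAS-bla HEK293T cells with 16 h compound incubation at 37 C. EC50 values came from concentration-response curves normalized to chenodeoxycholic acid.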
# [9] = qHTS profiling of the MIPE4 collection as inhibitors of Plasmodium falciparum (3D7) proliferation (AID 743344; call rule not given here); settings: P. falciparum 3D7 in erythrocytes, SYBR Green DNA fluorescence, 72 h; at 28.5 µM (top of the series) unless noted
# Procedure, shortened: (§1)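 Erythrocytes infected with P. falciparum (0.3% parasitemia, 2.5% hematocrit) incubated with compounds 72 h at 37 C, 5% CO2. Lysis with saponin/Triton buffer containing SYBR Green I, overnight at room temperature in the dark; DNA fluorescence (485/535 nm) normalised to 0.29 uM artemisinin and DMSO.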
# [10] = qHTS profiling of the MIPE4 collection as inhibitors of Plasmodium falciparum (DD2) proliferation (Rep 2) (AID 743346; call rule not given here); settings: P. falciparum Dd2 in erythrocytes, SYBR Green DNA, 72 h; at 28.5 µM (top of the series) unless noted
# Procedure, shortened: as §1
# [11] = biological target: Cytochrome P450 3A4 (Homo sapiens) (UniProt P08684); test: qHTS Assay for Inhibitors and Substrates of Cytochrome P450 3A4 (AID 884; active means well fitted curve in the direction sought with a large enough effect; an effect the other way counts as inactive or inconclusive; further: potency means the concentration at half of the fitted maximal effect; nearly all actives have a fitted effect of over 50% in size)
# Sequence of Cytochrome P450 3A4 (Homo sapiens) (P08684 whole entry, looked up): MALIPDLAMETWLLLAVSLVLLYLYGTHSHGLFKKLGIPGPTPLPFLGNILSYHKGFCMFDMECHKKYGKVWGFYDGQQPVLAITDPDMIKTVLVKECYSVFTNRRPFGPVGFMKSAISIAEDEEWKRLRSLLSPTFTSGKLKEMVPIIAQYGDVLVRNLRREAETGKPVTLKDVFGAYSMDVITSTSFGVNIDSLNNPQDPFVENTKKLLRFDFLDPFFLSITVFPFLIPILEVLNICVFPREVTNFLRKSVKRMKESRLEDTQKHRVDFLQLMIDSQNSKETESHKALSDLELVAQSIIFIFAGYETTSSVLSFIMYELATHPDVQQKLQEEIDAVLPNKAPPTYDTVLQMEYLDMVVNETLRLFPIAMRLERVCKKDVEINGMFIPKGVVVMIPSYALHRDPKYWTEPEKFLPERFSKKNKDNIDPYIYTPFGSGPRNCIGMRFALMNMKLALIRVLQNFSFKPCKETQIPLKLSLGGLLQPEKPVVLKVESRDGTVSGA
# Procedure, shortened: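 20 nM human CYP3A4 with 25 uM Luciferin-PPXE (at KM) in 200 mM KPO4, preincubated 10 min with compound; NADPH regeneration started a 60 min RT reaction. Luciferin detected by luminescence, normalized to 57 uM ketoconazole as full inhibition.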
# [12] = biological target: Cytochrome P450 3A4 (Homo sapiens) (UniProt P08684); test: qHTS Assay for Activators of Cytochrome P450 3A4 (AID 885; active means well fitted curve in the direction sought with a large enough effect; an effect the other way counts as inactive or inconclusive; further: nearly all actives have a fitted effect of over 65% in size)
# Procedure, shortened: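 Quantitative HTS format: compounds preincubated with 20nM human CYP3A4 and Luciferin-PPXE substrate at KM, reaction started by NADPH regeneration, stopped after 60 min, luciferase luminescence read 20 min later.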
# [13] = biological target: Glucocorticoid receptor (Homo sapiens) (UniProt P04150); test: qHTS assay for small molecule agonists of glucocorticoid receptor signaling (AID 588532; active means well fitted curve in the direction sought with a large enough effect in the signal ratio, with a control signal flat; the % refers to the signal ratio); settings: HeLa MMTV-bla, beta-lactamase ratio, agonist, 18 h; stronger effect = higher value; percent of dexamethasone control, DMSO zero
# Procedure, shortened: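 HeLa GRE-bla reporter cells; 18 h compound exposure at 37 C; 2 h CCF4 loading at room temperature; fluorescence at 460 and 530 nm; EC50 by Hill equation.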
# [14] = biological target: Peroxisome proliferator-activated receptor gamma (Homo sapiens) (UniProt P37231); test: qHTS assay for small molecule antagonists of peroxisome proliferator-activated receptor gamma signaling (AID 588537; active means well fitted inhibition curve with a large enough effect in the signal ratio, with a control signal flat, not every such curve was filed as active; the % refers to the signal ratio; further: potency means the concentration at half of the fitted maximal effect)
# Sequence of Peroxisome proliferator-activated receptor gamma (Homo sapiens) (P37231 whole entry, looked up): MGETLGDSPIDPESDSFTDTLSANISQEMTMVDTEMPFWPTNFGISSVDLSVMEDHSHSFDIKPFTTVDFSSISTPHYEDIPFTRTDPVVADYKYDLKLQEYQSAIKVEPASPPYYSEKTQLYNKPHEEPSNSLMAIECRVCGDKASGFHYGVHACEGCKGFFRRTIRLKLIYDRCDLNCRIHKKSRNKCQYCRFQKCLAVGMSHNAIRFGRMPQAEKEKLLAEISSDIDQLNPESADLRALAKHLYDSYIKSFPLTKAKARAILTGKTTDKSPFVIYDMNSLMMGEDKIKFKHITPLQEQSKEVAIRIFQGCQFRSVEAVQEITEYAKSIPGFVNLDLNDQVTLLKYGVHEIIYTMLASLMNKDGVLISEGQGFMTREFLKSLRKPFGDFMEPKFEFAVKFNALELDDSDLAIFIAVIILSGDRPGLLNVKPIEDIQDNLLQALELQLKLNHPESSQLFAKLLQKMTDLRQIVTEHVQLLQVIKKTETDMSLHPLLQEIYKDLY
# Procedure, shortened: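 PPARγ-UAS-bla HEK293 cells (3000/well) in 1% charcoal/dextran-stripped FBS are treated with compound, then stimulated with 50 nM rosiglitazone for 16 h at 37 °C. Read-out is CCF4 β-lactamase fluorescence after 2 h at RT. IC50 comes from Hill fits normalised to rosiglitazone and DMSO.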
# [15] = biological target: Vitamin D3 receptor (Homo sapiens) (UniProt P11473); test: qHTS assay for small molecule agonists of vitamin D receptor signaling (AID 588543)
# Sequence of Vitamin D3 receptor (Homo sapiens) (P11473 whole entry, looked up): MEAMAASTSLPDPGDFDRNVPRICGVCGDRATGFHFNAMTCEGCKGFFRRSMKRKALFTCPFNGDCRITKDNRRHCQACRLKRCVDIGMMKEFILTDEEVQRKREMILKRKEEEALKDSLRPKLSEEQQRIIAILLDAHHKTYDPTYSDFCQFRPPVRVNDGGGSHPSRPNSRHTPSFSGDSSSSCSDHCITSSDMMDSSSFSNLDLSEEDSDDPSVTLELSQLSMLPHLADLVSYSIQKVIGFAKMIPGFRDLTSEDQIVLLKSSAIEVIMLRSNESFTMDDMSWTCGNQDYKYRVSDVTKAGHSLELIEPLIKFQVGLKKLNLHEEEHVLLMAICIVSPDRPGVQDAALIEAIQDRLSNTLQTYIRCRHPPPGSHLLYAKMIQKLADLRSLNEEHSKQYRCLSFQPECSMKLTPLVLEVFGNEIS
# Procedure, shortened: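 VDR-UAS-bla HEK293T cells, 2000/well, 2% charcoal-stripped FBS; compound titration 16 h at 37 C; CCF4 beta-lactamase ratio read. Normalized to 50 nM 1-alpha,25-dihydroxyvitamin D3 (100%) and DMSO; Hill fit gives EC50, efficacy.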
# [16] = qHTS assay for small molecule agonists of the antioxidant response element (ARE) signaling pathway (AID 651741; active means well fitted activation curve with a large enough effect in the signal ratio; the % refers to the signal ratio; further: potency means the concentration at half of the fitted maximal effect)
# Procedure, shortened: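 CellSensor ARE-bla HepG2 cells (2,000/well) carrying ARE-driven beta-lactamase, exposed 16 h at 37 C. LiveBLAzer B/G FRET substrate added for 2 h at room temperature; fluorescence intensity read.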
# [17] = qHTS assay for small molecule activators of the nuclear factor-kappa B (NF-kB) signaling pathway (AID 651749; active means well fitted activation curve with a large enough effect in the signal ratio; the % refers to the signal ratio); settings: NF-kB-bla ME-180 cells, beta-lactamase FRET ratio, 16 h; activation: stronger effect = higher value
# Procedure, shortened: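 NF-kB-bla ME-180 cells carrying a beta-lactamase reporter under an NF-kB response element, 2,000 cells/well, exposed to compound for 16 hr at 37C; FRET-based beta-lactamase fluorescence read-out of pathway activation.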
# [18] = qHTS assay for environmental chemicals that activate the Aryl hydrocarbon Receptor (AhR) signaling pathway (AID 651777; active means well fitted curve in the direction sought with a large enough effect; an effect the other way counts as inactive or inconclusive; further: nearly all actives have a fitted effect of over 15% in size); settings: 1A2-DRE human hepatoma cells, luciferase, 24 h; activation: stronger effect = higher value
# Procedure, shortened: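 Measured luciferase activity, read 30 min after One-Glo addition at room temperature, from human hepatoma cells bearing a dioxin response element–CYP1A2 promoter reporter and exposed to compound for 24 hr at 37 C.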
# [19] = biological target: Peroxisome proliferator-activated receptor alpha (Homo sapiens) (UniProt Q07869); test: qHTS assay for small molecule agonists of the peroxisome proliferator-activated receptor alpha (PPARalpha) signaling pathway (AID 651778; active means well fitted curve in the direction sought with a large enough effect; an effect the other way counts as inactive or inconclusive); settings: PathHunter PPARalpha complementation, chemiluminescence, 6 h; stronger effect = higher value
# Sequence of Peroxisome proliferator-activated receptor alpha (Homo sapiens) (Q07869 whole entry, looked up, the tested form may be a part): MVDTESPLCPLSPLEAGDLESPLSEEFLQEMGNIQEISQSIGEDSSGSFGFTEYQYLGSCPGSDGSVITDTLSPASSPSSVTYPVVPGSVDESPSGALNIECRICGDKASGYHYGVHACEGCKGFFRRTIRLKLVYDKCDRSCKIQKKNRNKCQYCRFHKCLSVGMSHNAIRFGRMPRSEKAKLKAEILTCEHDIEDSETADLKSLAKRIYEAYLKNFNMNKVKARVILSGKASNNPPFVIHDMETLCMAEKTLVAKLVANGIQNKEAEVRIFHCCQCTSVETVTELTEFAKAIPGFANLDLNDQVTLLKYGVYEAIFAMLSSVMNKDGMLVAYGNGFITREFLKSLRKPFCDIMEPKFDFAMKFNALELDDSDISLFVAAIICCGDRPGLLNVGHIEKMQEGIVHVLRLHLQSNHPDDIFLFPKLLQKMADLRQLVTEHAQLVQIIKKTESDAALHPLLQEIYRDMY
# Procedure, shortened: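 Enzyme-fragment complementation assay in which ligand-bound PPARalpha translocates and forms an active enzyme that generates chemiluminescence. Cells were plated overnight, exposed to compound for 6 hr at 37 C, and then given detection reagent for 60 min at room temperature.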
# [20] = Primary qHTS for Huh7 cytotoxicity: counterscreen for inhibitors of MERS-S pseudotyped particle cell entry (AID 1479147); settings: outcome: dose series up to 57.1 µM unless noted
# [21] = Primary qHTS for inhibitors of MERS-S pseudo-typed particle cell entry (AID 1479149); further: nearly all actives have a fitted effect of over 60% in size
# [22] = Primary qHTS for Vero E6 cytotoxicity: counterscreen for inhibitors of SARS-S pseudo-typed particle cell entry (AID 1479150); settings: outcome: dose series up to 57.1 µM unless noted
# [23] = Cytotoxicity counterscreen for inhibitors of SARS-CoV-2 cell entry (AID 1645845); further: nearly all actives have a fitted effect of over 50% in size
# Procedure, shortened: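 HEK293-ACE2 cells (Expi293F stably expressing human ACE2) seeded overnight, then compound for 1 h plus 48 h at 37C. Viability as ATP content by luminescence; normalized to wells with cells and media-only wells.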
# [24] = Primary qHTS to identify inhibitors of SARS-CoV-2 cell entry (AID 1645846); settings: activity change, negative = inhibition: at 57.1 µM (top of the series) unless noted; further: nearly all actives have a fitted effect of over 45% in size
# Procedure, shortened: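 HEK293 cells stably expressing human ACE2, pre-treated 1 h with compound, then infected with MLV particles pseudotyped with Wuhan-Hu-1 spike (C-terminal 19-aa truncation). Luciferase luminescence after 48 h at 37 °C, normalised to spike PP and bald PP.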
compound,measurement,setting,value
O=C(O)/C=C/C(=O)O,Potency,[1],inactive
same,Potency,[2],inactive
same,Potency,[3],inactive
same,Potency,[4],inactive
same,Potency,[5],inactive
same,Potency,[6],inactive
same,Potency,[7],inactive
CCCCCCCCCCCCCc1ccccc1,activation,[8],-1.99% (inactive)
same,Potency,[1],inactive
same,Potency,[4],inactive
same,Potency,[5],inactive
same,Potency,[6],inactive
same,Potency,[7],inactive
C[C@H](CCC(=O)O)[C@H]1CCC2C3CC[C@@H]4C[C@H](O)CC[C@]4(C)C3CC[C@@]21C (some centres undefined),"parasite growth, % of DMSO control",[9],97.3%
same,"parasite growth, % of control (lower = inhibition)",[10],65%
same,Potency,[4],inactive
same,Potency,[5],inactive
same,Potency,[6],inactive
same,Potency,[7],inactive
O=C(OCc1ccccc1)c1ccccc1O,Potency,[1],inactive
same,Potency,[4],inactive
same,Potency,[5],inactive
same,Potency,[6],inactive
same,Potency,[7],inactive
CCNc1nc(N)nc(Cl)n1,Potency,[1],inactive
same,Potency,[4],inactive
same,Potency,[5],inactive
same,Potency,[6],inactive
same,Potency,[7],inactive
C[C@H]1[C@H](NC(=O)C(=NOC(C)(C)C(=O)O)c2csc(N)n2)C(=O)N1S(=O)(=O)O,"parasite growth, % of DMSO control",[9],97.7%
same,"parasite growth, % of control (lower = inhibition)",[10],91.7%
same,Potency,[4],inactive
same,Potency,[5],inactive
same,Potency,[6],inactive
same,Potency,[7],inactive
CC(C)Nc1nc(N)nc(Cl)n1,Potency,[1],inactive
same,Potency,[4],inactive
same,Potency,[5],inactive
same,Potency,[6],inactive
same,Potency,[7],inactive
CC(=O)OC/C=C(\C)CCC=C(C)C,Potency,[1],inactive
same,Potency,[4],inactive
same,Potency,[5],inactive
same,Potency,[6],inactive
same,Potency,[7],inactive
C1CCC2(CCCCO2)OC1,Potency,[1],inactive
same,Potency,[4],inactive
same,Potency,[5],inactive
same,Potency,[6],inactive
same,Potency,[7],inactive
c1ccc(Nc2cccc3ccccc23)cc1,Potency,[11],31.6 µM (active)
same,Potency,[12],inactive
same,activation,[13],4.55% (inactive)
same,Potency,[1],inactive
same,Potency,[14],39.8 µM (active) and 44.7 µM (active)
same,Potency,[15],inactive
same,Potency,[2],28.2 µM (active)
same,Potency,[16],42.2 µM (active) and 24.3 µM (active)
same,activation,[17],-0.293% (inactive)
same,activation,[18],4.97% (inactive)
same,max response,[19],-0.23% (inactive)
same,Potency,[4],inactive
same,Potency,[5],inactive
same,Potency,[6],inactive
same,Potency,[7],inactive
C/C=C/C=C/CCCCCCCO,activation,[8],-0.999% (inactive)
same,Potency,[1],inactive
same,Potency,[4],inactive
same,Potency,[5],inactive
same,Potency,[6],inactive
same,Potency,[7],inactive
CC(C)CCCCCCCCCCCCCCC(=O)O,Potency,[1],inactive
same,Potency,[4],inactive
same,Potency,[5],inactive
same,Potency,[6],inactive
same,Potency,[7],inactive
CC/C=C\CCOC(=O)c1ccccc1O,Potency,[1],inactive
same,Potency,[4],inactive
same,Potency,[5],inactive
same,Potency,[6],inactive
same,Potency,[7],inactive
C=CC(=C)CCC=C(C)C,Potency,[1],inactive
same,Potency,[4],inactive
same,Potency,[5],inactive
same,Potency,[6],inactive
same,Potency,[7],inactive
CS(=O)(=O)c1ccc(C2=C(c3ccccc3)C(=O)OC2)cc1,Potency,[4],inactive
same,Potency,[5],inactive
same,Potency,[6],27.3 µM (active)
same,outcome,[20],inactive
same,Potency,[21],inactive
same,outcome,[22],inactive
same,Potency,[23],inactive
same,"activity change, negative = inhibition",[24],-28.2% and -25.4%
